Screening results as filed in PubChem BioAssay.
Sampled rows, rich in hits. Any-hit rate of the full collection: about 1.2%.
NS1 inh = qHTS Assay for Inhibitors of Influenza NS1 Protein Function | Potency, µM (titrated, usually from 46.1 µM), for inactives: top-dose activity, positive = more growth | 270,000 compounds, 0.4% hits; calls by dose curve; note: actives are rising curves; nearly all actives have a fitted effect of over 50% in size
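A cell-based growth assay was used: compounds that relieve NS1-induced slow growth of budding yeast raise OD600. Assay medium was yeast nitrogen base with ammonium sulphate and -URA supplement, pH 6.0, with 2% galactose.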
AMA1-RON2 inh = qHTS for Inhibitors of AMA1-RON; Towards Development of Antimalarial Drug Lead: Primary Screen; AlphaScreen AMA1-biotinylated RON2 peptide binding; Potency, µM (doses to about 58.2 µM), for the others: at the highest dose activity change, negative = inhibition, hits mostly inhibitors; 360,000 compounds, 0.2% hits;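 note: 0% = vehicle wells and -100% = peptide control; nearly all actives have a fitted effect of over 45% in size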
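AMA1 (3D7) with his tag at 25 nM final met compounds first, then biotinylated RON2 peptide at 25 nM; detection used donor plus acceptor beads, 10 µg/mL apiece, read by AlphaScreen after 30 min at room temperature.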
Giardia FBPA inh = qHTS Assay for Inhibitors of Fructose-1,6-bisphosphate Aldolase from Giardia Lamblia. AID 2451, 2010. purified Giardia FBPA. 290,000 compounds, 0.71% hits. A8B2U2. Potency, µM (highest dose often 59.6 µM), without a hit: at the top dose activity, negative = inhibition, most hits filed as inhibitors; note: % is set by controls: 0 for no effect and ±100 for the full control effect; nearly all actives have a fitted effect of over 55% in size
Target sequence (A8B2U2 whole entry, looked up): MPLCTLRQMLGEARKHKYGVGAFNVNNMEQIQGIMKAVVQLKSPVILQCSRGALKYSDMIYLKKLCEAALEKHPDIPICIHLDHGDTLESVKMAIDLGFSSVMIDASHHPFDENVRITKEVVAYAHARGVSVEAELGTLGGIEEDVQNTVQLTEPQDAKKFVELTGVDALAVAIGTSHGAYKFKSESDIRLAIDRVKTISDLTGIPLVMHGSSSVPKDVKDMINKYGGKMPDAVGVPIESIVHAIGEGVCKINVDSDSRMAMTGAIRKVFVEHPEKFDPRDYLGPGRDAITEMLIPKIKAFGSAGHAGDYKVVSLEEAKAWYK
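40 nM FBPA preincubated 10 min at RT with compound (up to 57.5 uM final), then substrate plus GAPDH/TPI/NAD/arsenate coupling and diaphorase/resazurin added. Fluorescence read after 20 min at RT, 525/598 nm.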
TbPYK inhibitor = qHTS of Trypanosoma Brucei Inhibitors; 410,000 compounds, 0.12% hits; Potency, µM (doses to about 76.8 µM), without a hit: top-dose activity, negative = inhibition, usual class: inhibitors; TbPYK enzyme, Kinase-Glo Plus ATP luminescence, 45 min; pyruvate kinase (Trypanosoma brucei), Q57TT1; note: % is set by controls: 0 for no effect and ±100 for the full control effect; nearly all actives have a fitted effect of over 50% in size
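ADP (130 uM final) triggers the TbPYK reaction after compound addition; incubation is 45 min at room temperature. Kinase-Glo Plus is then added and luminescence imaged. Normalized data are fitted to concentration-effect curves.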
LmPK inh = qHTS Assay for Inhibitors of Leishmania Mexicana Pyruvate Kinase (LmPK) | AID 1721, 2009 | purified LmPK, Kinase-Glo ATP luminescence, 1 h | Potency, µM (doses to about 57.5 µM), inactives show at the highest dose activity change, negative = inhibition, hits mostly inhibitors | 290,000 compounds, 0.37% hits | Q27686; note: % is set by controls: 0 for no effect and ±100 for the full control effect
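ATP generated from ADP (0.1 mM) and PEP (0.5 mM) by 0.1 nM LmPK over 1 h at room temperature (pH 7.2 imidazole buffer) was detected by coupled luciferase luminescence. Values were normalized to uninhibited and no-enzyme wells.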
An asterisk follows results filed as active; ? = inconclusive; nt = not tested or not shown; [ ] = another dose, or the depositor's remark. Unless noted, calls come from the whole dose curve; as a rule, active = well fitted curve in the direction sought with a large enough effect; inconclusive = small, poorly fitted or top-dose-only effect, or another doubt; inactive = no such curve, though single readings can be large; an effect the other way counts as inactive or inconclusive. Potency is the fitted concentration of half-maximal effect.

SMILES | NS1 inh | AMA1-RON2 inh | Giardia FBPA inh | TbPYK inhibitor | LmPK inh
Nc1ncnc2c1[nH]c(=O)n2C1CC(O)C(CO)O1 (stereo unspecified) | nt | nt | 0% | nt | nt
N#Cc1nc(COc2ccc(Cl)cc2Cl)oc1N1CCOCC1 | -95% | ? | 13% | 4% | 6%
O=C(Nc1ccc2nc(-c3ccco3)c(-c3ccco3)nc2c1)N1CCCCCC1 | ? | 12µM* | ? | ? | 1%
CC1=C(C)C(=O)C(CCCCC#CCCCC#CCO)=C(C)C1=O | -19% | -28% | 18µM* | -4% | 4%
O=c1c(-c2ccc(Cl)cc2)nc2cnc(N3CCNCC3)nc2n1Cc1ccc(F)cc1 | nt | nt | 0% | -7% | nt
Cc1cc(-c2ccc(N=Nc3ccc4c(S(=O)(=O)O)cc(S(=O)(=O)O)c(N)c4c3O)c(C)c2)ccc1N=Nc1ccc2c(S(=O)(=O)O)cc(S(=O)(=O)O)c(N)c2c1O | nt | nt | 22µM* | ? | nt
O=C(Nc1ccccc1)Nc1ccc(C(=O)N2CCOCC2)cc1 | -3% | 3% | 0% | ? | 13µM*
CCNc1nc(NC(C)C)nc(OCCNS(=O)(=O)c2cc(C)ccc2C)n1 | 4% | 1% | 6% | -11% | 1%
COc1ccc(C=NNC(=S)NN=Cc2ccc(OC)c(OC)c2)cc1OC | nt | 53% | nt | 8% | nt
N#Cc1ccc2c(=O)n(-c3ccccc3)sc2c1 | nt | 5% | nt | 3.2µM* | nt
COc1ccc(N2CSC3=C(C#N)C(c4cc(OC)c(OC)cc4OC)CC(=O)N3C2)c(OC)c1 (stereo unspecified) | -45% | 1% | 2µM* | 8.9µM* | -17%
COc1ccc(CCNC(=O)C(=O)NCCCN2CCOCC2)cc1 | 1% | 5% | 19% | 0% | 1%
CN(C)c1ccc(/C=N/NC(=O)c2ccccn2)cc1 | -39% | 54% | -22% | ? | 13µM*
COc1ccc(CN2CCN(CCCc3ccccc3)C(CCO)C2)c(OC)c1 (stereo unspecified) | 27% | 20% | 2% | 0% | -11%
N#Cc1c(C#N)c(SSc2c(C#N)c(C#N)c(N)n2-c2ccccc2)n(-c2ccccc2)c1N | nt | 4% | nt | 0.89µM* | nt
CCC(=O)Nc1nc(-c2ccc3c(c2)OCCO3)cs1 | -9% | 0% | -3% | -2% | -1%
Cc1ccc(-c2cc(Cc3cccs3)c(=O)[nH]n2)cc1 | -1% | 0% | 10% | -1% | 3%
CCc1ccccc1NC(=O)CSc1nnc(CC)c(CC)n1 | nt | nt | nt | -3%[15.4 µM] | nt
O=c1c2ccccc2sn1-c1cccc(Cl)c1 | nt | -11% | nt | 7.1µM* | nt
Cc1ccc(N)c(C)c1 | nt | -4% | nt | 1% | nt
O=[N+]([O-])c1cc(Cl)ccc1Nc1ccccc1 | 8% | 14µM* | -4% | -11% | 3%
O=C1NC(=O)C(=Cc2ccc(-c3cc(Cl)ccc3[N+](=O)[O-])o2)C(=O)N1 | 1% | -21% | -21% | 18µM* | -3%
C/C(=N\Nc1nnc(C)c(=O)[nH]1)C(=O)O | 1% | -31% | 3.5µM* | -5% | 13%
CC1(C)Cc2ccccc2-c2n[nH]c(=S)n21 | 5% | 12% | 0% | 2.8µM* | 7.1µM*
Cc1cnc(CNc2ncncc2-c2ccccc2C(F)(F)F)cn1 | nt | nt | 0% | nt | nt
SMILES | NS1 inh | AMA1-RON2 inh | Giardia FBPA inh | TbPYK inhibitor | LmPK inh
O=c1cc2oc3cc(O)c(O)cc3c(-c3ccccc3[N+](=O)[O-])c-2cc1O | 11% | 0.71µM* | ? | ? | -28%
COc1ccc(C2CC(=O)N3CN(C4CCCCC4)CSC3=C2C#N)cc1 (stereo unspecified) | nt | nt | nt | 22µM* | nt
CCOC(=O)c1c(C)[nH]c(C)c1S(=O)(=O)NCC(=O)Nc1cccc(SC)c1 | nt | nt | nt | -7% | nt
O=C(O)c1ccc(N/N=C/c2ccc3c(c2)OCO3)cc1 | -2% | 1% | 16% | ? | 10µM*
O=C(c1ccc(CSc2nc3ccncc3n2Cc2ccccc2F)cc1)N1CCCCC1 | nt | nt | nt | 6% | nt
Nc1c(O)ccc2c1C(=O)c1ccccc1C2=O | -26% | ? | ? | ? | 14µM*
CC(Sc1cccc[n+]1[O-])C(=O)Nc1cccc([N+](=O)[O-])c1 (stereo unspecified) | nt | 48% | 0% | -6% | 7%
COc1ccc(NC(=O)CSc2nnc(Cc3cccn3C)n2-c2ccc(F)cc2)cc1 | -8% | 9% | 0% | 1% | 6%
c1ccc2nc(CC[C@@H]3CCCCN3)ccc2c1 | 1% | nt | nt | nt | nt
COC(=O)[C@H]1O[C@@H](c2cc(OC)c(C)c(OC)c2O)[C@H](C)[C@@H](O)[C@H]1C | nt | nt | -6% | nt | nt
O=C(CSc1nc2ccccc2nc1Cc1ccc(Cl)cc1)N1CCN(c2ccccc2F)CC1 | nt | nt | nt | -3%[15.4 µM] | nt
O=C(Nc1cccc(O)c1)c1noc2c1CCCCC2 | -58% | -1% | -3% | 4% | 11µM*
COc1ccc(-c2n[nH]c(=S)n2-c2ccc(Br)cc2)cc1OC | -4% | 99% | 21% | 4µM* | 18µM*
Cc1ccccc1-c1noc(-c2ccc(O)cc2)n1 | -64% | 7% | 4% | -28% | 14µM*
CC(CNC(=O)Cn1ccc2cc(S(=O)(=O)N3CCCCC3)ccc21)c1ccccc1 (stereo unspecified) | nt | nt | nt | 0% | nt
Cc1n[nH]c(=S)n1/N=C/c1ccc(-c2ccccc2[N+](=O)[O-])o1 | -2% | 14% | -11% | 7.9µM* | -11%
C[C@H]1[C@H](C)CC[C@]2(C(=O)O)CC[C@]3(C)C(=CCC4[C@@]5(C)CC[C@H](O)C(C)(C)[C@@H]5CC[C@]43C)[C@H]12 (stereo partly specified) | nt | nt | 13% | nt | nt
CC(=O)NC1=NC(=O)/C(=C/c2cn(C(C)=O)nc2-c2ccccc2)S1 | nt | 68% | -4% | 7.1µM* | -27%
NS(=O)(=O)c1ccc(NC(=O)NC2CCCCC2)cc1 | 2% | 2% | 1% | -15% | 8%
COc1ccccc1NC1=C(NC(C)=O)C(=O)c2ccccc2C1=O | -3% | 16% | 11µM* | ? | -24%
Cc1ccc(-c2nsc3c(N4CCN(C(=O)c5ccco5)CC4)ncnc23)cc1 | 3.5µM* | nt | -1% | nt | -3%
O=C(N/N=C/c1cc2c(cc1Br)OCO2)c1ccccn1 | -7% | 64% | -5% | -6% | ?
CN1[C@@H]2CC(OC(=O)[C@H](CO)c3ccccc3)C[C@@H]1[C@H]1O[C@H]12 (stereo partly specified) | nt | nt | 1% | nt | nt
